Measurements from PubChem BioAssay (NCATS).
Records with an inconclusive call do not appear. Active and inactive are the calls of the source. The call rests on the fitted dose curve; in most records, active means well fitted cell-killing curve with a large enough effect; inconclusive means small, poorly fitted or top-dose-only effect; inactive means flat fitted curve, though single readings scatter.

Key:
[1] = Cell Viability - LYMP2-021 (AID 974); settings: LYMP2-021 lymphoblastoid cells viability; series mostly up to 92.2 µM;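 further: compound exposure lasts 24 hours at 37 °C; nearly all actives have a fitted effect of over 55% in size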
Method in brief: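 ATP luminescence (CellTiter-Glo, 30 min RT) after 24 h compound exposure at 37 C; 2500 human lymphoblastoid cells/well, 5 h settle beforehand. Cytotoxicity = concentration-dependent ATP drop, AC50 by Hill fit.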

[2] = Cell Viability - LYMP2-023 (AID 975); settings: LYMP2-023 lymphoblastoid cell viability; series mostly up to 92.2 µM;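 further: cellular ATP measured by luciferase luminescence as viability proxy; cells exposed to compound for 24 hours at 37 °C; nearly all actives have a fitted effect of over 55% in size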
Method in brief: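 CellTiter-Glo luminescence after 30 min at room temperature; decrease in intracellular ATP reflects toxicity. Cells: human lymphoblastoid line, 2500/well, 24 hr compound exposure at 37 C. AC50 fitted to standard Hill equation from concentration-response.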

[3] = Cell Viability - LYMP2-025 (AID 976); settings: LYMP2-025 lymphoblastoid cell viability; series mostly up to 92.2 µM
Method in brief: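 CellTiter-Glo luminescence (cellular ATP) after 24 h compound exposure at 37 C; LYMP2-025 human lymphoblastoid cells, 2500/well, complete medium. Tetraoctylammonium bromide positive control. AC50 by Hill equation fit of qHTS concentration-response.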

[4] = Cell Viability - LYMP2-002 (AID 977); settings: LYMP2-002 lymphoblastoid cell viability, qHTS; series mostly up to 92.2 µM
Method in brief: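 In this qHTS viability screen, 2500 human lymphoblastoid cells per well receive compound for 24 hr at 37 C, and luciferase-based ATP luminescence gives the viability signal. Tetraoctylammonium bromide serves as positive control.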

[5] = Cell Viability - LYMP2-006 (AID 978); settings: LYMP2-006 lymphoblastoid cell viability, qHTS; series mostly up to 92.2 µM; further: nearly all actives have a fitted effect of over 60% in size
Method in brief: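 In this cytotoxicity screen, the human lymphoblastoid line grew in complete medium with test compounds for 24 hr at 37 C. Cellular ATP served as the viability signal.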

[6] = Cell Viability - LYMP2-007 (AID 979); settings: LYMP2-007 lymphoblastoid cell viability; series mostly up to 92.2 µM;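 further: cells exposed to compound for 24 h before reading; nearly all actives have a fitted effect of over 60% in size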
Method in brief: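 qHTS cytotoxicity: 2500 cells/well, 5 hr 37 C settle, compound 24 hr 37 C, CellTiter-Glo 30 min RT, luminescence. Decrease in ATP = toxicity. AC50 by standard Hill equation; tetraoctylammonium bromide positive control.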

[7] = Cell Viability - LYMP2-008 (AID 980); settings: LYMP2-008 lymphoblastoid cell viability, qHTS; series mostly up to 92.2 µM; further: nearly all actives have a fitted effect of over 60% in size
Source text: (§1) NIH Chemical Genomics Center [NCGC]
(§2) NIH Molecular Libraries Screening Centers Network [MLSCN]
(§3) National Institutes of Environmental Health Sciences [NIEHS]
(§4) National Toxicology Program [NTP]
(§5) We have developed a 1536-well cell-based assay for quantitative high throughput screening (qHTS) against a number of cell lines to determine in vitro cytotoxicity of small molecules. This particular assay uses a human lymphoblastoid cell line (LYMP2-008) purchased from Coriell Institute for Medical Research.
(§6) NCGC Assay Protocol Summary:
(§7) The CellTiter-Glo luminescent cell viability assay (Promega) is a homogeneous method to measure the number of viable cells in culture. The end point readout of this assay is based on quantitation of intracellular ATP, an indicator of metabolic activity, using the luciferase reaction. Luciferase catalyzes the oxidation of beetle Luciferin to oxyluciferin and light in the presence of ATP. The luminescent signal is proportional to amount of ATP present.
(§8) Using the CellTiter-Glo luminescent cell viability assay, the amount of cellular ATP was measured in the lymphoblastoid cell line with complete culture medium following compound treatment for 24 hours. The assay was performed in opaque white Kalypsys 1536-well plates. In the screen, tetraoctylammonium bromide was used as positive control. Library compounds were measured for their ability to cause acute toxicity in the cell line, as reflected by a decrease in intracellular ATP levels, in a concentration-dependent manner. […] AC50 values were determined from concentration-response data modeled with the standard Hill equation.
(§9) qHTS protocol for CellTiter Glo lymphoblastoid cellular assay
(§10) [Step] [Parameter] [Value] [Description]
(§11) 1. Reagent; 5 uL; 2500 lymphoblastoid cells/well
(§12) 2. Time; 5 hr; 37 C incubation
(§13) 4. Controls; 23 nL; Tetraoctylammonium bromide 6.4pM to 92 uM
(§14) 5. Time; 24 hr; 37 C incubation
(§15) 6. Reagent; 5 uL; CellTiter Glo reagent
(§16) 7. Time; 30 min; Room Temperature
(§17) 8. Detection; Luminescence; Viewlux plate reader
(§18) Keywords: cell viability, cytotoxicity, lymphoblastoid cell line, luminescence, NTPHTS, NTPHTS_NCGC, NIEHS, DSSTox, MLSMR, MLSCN, NIH Roadmap, qHTS, NCGC

[8] = Cell Viability - LYMP2-012 (AID 982); settings: LYMP2-012 lymphoblastoid cell viability qHTS; series mostly up to 92.2 µM;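 further: cellular ATP by luciferase luminescence where a drop means cytotoxicity; cells exposed to compound for one day before reading; nearly all actives have a fitted effect of over 55% in size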
[9] = Cell Viability - LYMP2-014 (AID 983); settings: LYMP2-014 lymphoblastoid cells, viability qHTS; series mostly up to 92.2 µM; further: nearly all actives have a fitted effect of over 50% in size
Method in brief: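 2500 cells/well, 5 hr 37 C; cpd 24 hr 37 C, complete medium; CellTiter-Glo 30 min RT, luminescence; ATP loss = toxicity; AC50 via Hill eqn; tetraoctylammonium bromide positive control.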

[10] = Cell Viability - LYMP2-010 (AID 981); settings: LYMP2-010 lymphoblastoid cell viability, qHTS; series mostly up to 92.2 µM;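 further: cells exposed to compound for 24 hours at 37 °C; nearly all actives have a fitted effect of over 55% in size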; further: potency means the concentration at half of the fitted maximal effect
Source text: as §1, §2, §3, §4
as §5, with “(LYMP2-010)” for “(LYMP2-008)”
as §6, §7, §8, §9, §10, §11, §12, §13, §14, §15, §16, §17, §18

Measured: Potency

NC(N)=NC(=O)c1nc(Cl)c(N)nc1N
not listed: [10]
inactive: all other assays above

CC(=O)Oc1ccccc1C(=O)O
inactive: all assays above

Cn1cnc([N+](=O)[O-])c1Sc1ncnc2nc[nH]c12
active: [10] 39.8 µM
inactive: [3] | [4] | [9]

NS(=O)(=O)c1cc2c(cc1Cl)NC=NS2(=O)=O
inactive: all assays above

O=c1[nH]cnc2[nH]ncc12
not listed: [3]
inactive: all other assays above

CCCC(CCC)C(=O)O
inactive: all assays above

NC(=O)c1cnccn1
inactive: all assays above
